Test [1] in a line: HepG2 liver cancer cell viability effects, profiling panel, resazurin fluorescence, 24 h, PK04 Diversity Set (AID 1172). The conditions noted are these: higher = more signal. (Resazurin is reduced to fluorescent resorufin, in cell work by metabolically active cells.)
Test [2] in a line: basal S. cerevisiae growth modulation, no modifier, primary screen, OD600, strain BY4716, 24 h, basal condition (AID 1173). The conditions noted are these: OD600, 24 h, higher = more signal, called active from +8 up or from −8 down.
Test [3] in a line: MM1S myeloma cell viability, profiling panel, resazurin fluorescence, basal, 24 h, PK04 Diversity Set (AID 1174). Particulars: higher = more signal, called active from +8 up or from −8 down.
Test [4] has as its target Dihydroorotate dehydrogenase (quinone), mitochondrial (Plasmodium falciparum (isolate 3D7)) (UniProt Q08210). The experiment in a line: PfDHODH enzyme inhibitors, primary screen, biochemical, C-terminal His tag, absorbance 600 nm (AID 1175).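 Also: recombinant parasite enzyme with a five histidine tag at its C terminus.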 The conditions noted are these: DCIP absorbance 600 nm, higher = more signal, called active from +8 up or from −8 down.
Test [5] is described as follows: P. aeruginosa biofilm formation inhibitors, primary screen, strain PAO1, LB-PBS medium, absorbance 600 nm (AID 1176). Particulars: P. aeruginosa PAO1 growth/biofilm, A600, 12 h; higher = more signal.
The nature of test [6]: S. cerevisiae RM11-1a growth modifiers, primary screen, strain RM11-1a, OD600, basal, 24 h (AID 1177).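 Also: cultures grown under basal conditions with no added stressor.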 Particulars: OD600, 24 h, higher = more signal, called active from +8 up or from −8 down.
Test [7] can be described thus: E. coli acrAB mutant growth effects, primary screen, E. coli filamentation inducers, strain DRC39, OD650, 24 h (AID 1178).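 Also: growth measured as culture turbidity by optical density at 650 nm.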 Particulars: higher = more signal, called active from +8 up or from −8 down.
Test [8] is described as follows: E. coli acrAB mutant growth effects, primary screen, E. coli filamentation inducers, strain DRC39, OD650, 48 h (AID 1179).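 Also: screen aims at cell division blockers that make cells filament.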 Particulars: E. coli DRC39 delta-acrAB growth, higher = more signal, called active from +8 up or from −8 down.
Test [9] is described as follows: RPMI8226 myeloma cell viability, profiling panel, resazurin fluorescence, basal, 24 h, PK04 Diversity Set (AID 1180).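 Also: RPMI8826 multiple myeloma cell line at 5000 cells per well.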 Particulars: higher = more signal.
Test [10] deals with E3 ubiquitin-protein ligase XIAP (Homo sapiens) (UniProt P98170). The experiment in a line: XIAP binders, primary screen, biophysical, small-molecule microarray, fluorescence 635 nm (AID 1181).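 Also: score merges 667 nm emission and signal to noise over triplicate slides.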 The conditions noted are these: small-molecule microarray binding, higher = more signal.
Test [11] has as its system XIP peptide (Xip251-270) binding. Kind of test: small-molecule binders of XIP peptide, primary screen, biochemical, small-molecule microarray, fluorescence 635/667 nm, 0.1 µg/mL protein (AID 1182). The conditions noted are these: fluorescent protein binding, 635 nm, higher = more signal, called active from +8 up or from −8 down.
A further test deals with XIP peptide (Xip251-270). The experiment in a line: small-molecule binders of XIP peptide, primary screen, biochemical, small-molecule microarray, fluorescence 635/667 nm, 0.5 µg/mL protein (AID 1183). The conditions noted are these: small-molecule microarray binding, fluorescence 635 nm; higher = more signal.
The nature of test [12]: Plasmodium falciparum growth inhibition, primary screen, strain 3D7, DAPI fluorescence, 100 nL (AID 1184).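 Also: parasites grown inside human red blood cells in medium with human serum.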 The conditions noted are these: P. falciparum 3D7 growth, 3 d, higher = more signal.
Test [13] deals with Homeobox protein Hox-A13 (Mus musculus) (UniProt Q62424). Kind of test: inhibitors of HoxA13-DNA binding, primary screen, biochemical, fluorescence polarization, labeled oligonucleotide (AID 1185). Particulars: 15 min, higher = more signal, called active from +8 up or from −8 down.
Test [14] in a line: inhibitors of hydroxyurea-induced Chk1 phosphorylation, primary screen, imaging, HeLa, phospho-Chk1 antibody, percent positive cells (AID 1186). The conditions noted are these: hydroxyurea-induced phospho-Chk1 immunofluorescence imaging, higher = more signal.
A short description of test [15]: inhibitors of hydroxyurea-induced Chk1 phosphorylation, primary screen, imaging, HeLa, phospho-Chk1 nuclear intensity (AID 1187). Particulars: hydroxyurea-induced phospho-Chk1 immunofluorescence imaging, higher = more signal.

Active and inactive are the calls of the source. Unless noted, no rule for the calls is given here.

Sequence of E3 ubiquitin-protein ligase XIAP (Homo sapiens) (P98170 whole entry, looked up): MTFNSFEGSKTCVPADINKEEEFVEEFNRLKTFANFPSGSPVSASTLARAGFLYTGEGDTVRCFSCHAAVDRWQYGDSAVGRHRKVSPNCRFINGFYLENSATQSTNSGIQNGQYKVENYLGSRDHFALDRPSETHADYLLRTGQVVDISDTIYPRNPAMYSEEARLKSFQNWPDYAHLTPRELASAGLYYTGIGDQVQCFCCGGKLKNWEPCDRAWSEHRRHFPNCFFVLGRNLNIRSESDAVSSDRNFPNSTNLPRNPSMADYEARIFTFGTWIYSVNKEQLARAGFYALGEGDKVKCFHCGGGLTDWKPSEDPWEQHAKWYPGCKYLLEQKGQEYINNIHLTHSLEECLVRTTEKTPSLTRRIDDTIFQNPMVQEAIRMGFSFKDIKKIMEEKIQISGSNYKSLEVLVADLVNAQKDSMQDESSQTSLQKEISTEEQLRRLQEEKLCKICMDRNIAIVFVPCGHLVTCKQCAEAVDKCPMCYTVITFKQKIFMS
Sequence of Homeobox protein Hox-A13 (Mus musculus) (Q62424 whole entry, looked up): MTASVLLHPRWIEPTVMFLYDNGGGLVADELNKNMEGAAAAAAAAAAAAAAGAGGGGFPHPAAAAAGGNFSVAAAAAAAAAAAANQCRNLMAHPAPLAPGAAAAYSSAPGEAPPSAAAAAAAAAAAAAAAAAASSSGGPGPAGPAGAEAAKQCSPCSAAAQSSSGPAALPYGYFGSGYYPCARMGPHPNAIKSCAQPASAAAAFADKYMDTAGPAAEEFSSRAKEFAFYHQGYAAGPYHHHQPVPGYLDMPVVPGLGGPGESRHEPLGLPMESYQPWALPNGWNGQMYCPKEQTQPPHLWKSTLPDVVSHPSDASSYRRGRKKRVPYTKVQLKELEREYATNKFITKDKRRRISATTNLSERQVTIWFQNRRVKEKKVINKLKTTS
Sequence of Dihydroorotate dehydrogenase (quinone), mitochondrial (Plasmodium falciparum (isolate 3D7)) (Q08210 whole entry, looked up): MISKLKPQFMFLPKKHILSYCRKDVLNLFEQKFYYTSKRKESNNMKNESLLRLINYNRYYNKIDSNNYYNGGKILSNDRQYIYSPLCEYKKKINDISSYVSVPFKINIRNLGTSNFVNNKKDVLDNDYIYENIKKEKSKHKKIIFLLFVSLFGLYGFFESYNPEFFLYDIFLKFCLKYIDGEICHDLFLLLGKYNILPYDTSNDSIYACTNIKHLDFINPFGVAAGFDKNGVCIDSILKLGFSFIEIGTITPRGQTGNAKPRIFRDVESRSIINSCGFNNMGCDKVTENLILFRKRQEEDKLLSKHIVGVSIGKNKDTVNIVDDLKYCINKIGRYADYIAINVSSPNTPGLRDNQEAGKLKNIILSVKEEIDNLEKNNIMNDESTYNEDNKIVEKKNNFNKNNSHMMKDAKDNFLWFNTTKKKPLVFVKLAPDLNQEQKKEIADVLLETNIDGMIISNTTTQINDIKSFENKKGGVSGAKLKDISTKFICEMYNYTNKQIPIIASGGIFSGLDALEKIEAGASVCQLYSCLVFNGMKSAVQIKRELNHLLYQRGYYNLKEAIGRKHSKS

With `CCCCN1CC=CC23O[C@@H]4C=CCCOC(=O)C4[C@H]2C(=O)N(CCCO)[C@@H]3C1=O` (some centres undefined), the z-score is -0.341 in test [1]; -1.09 (inactive) in test [2]; -0.404 (inactive) in test [3]; -0.565 (inactive) in test [5]; 0.0943 (inactive) in test [6]; -1.54 (inactive) in test [7]. For the same compound, the z-score in test [8] was -1.34 (inactive); in test [9], -0.937; in test [12], -1.74; in test [13], -3.72 (inactive); in test [14], -0.0781 (inactive); in test [15] it was -0.559 (inactive). In addition, the composite z-score was -3.94 (inactive) in [4], 0.268 in [10], -0.687 (inactive) in test [11] and -0.624 in the test on XIP peptide (Xip251-270).

For the compound `CO[C@H]1O[C@H](CO)[C@@H](OC(=O)Nc2ccccc2-c2ccccc2)[C@H](OC(=O)Nc2ccccc2-c2ccccc2)[C@H]1OC(=O)Nc1ccccc1-c1ccccc1`, the z-score was -1.04 in test [1]; 1.95 (inactive) in [2]; -1.6 (inactive) in test [3]; 1.45 (inactive) in test [5]; 4.43 (inactive) in [6]; 0.494 (inactive) in test [7]. Besides, the z-score was -0.0039 (inactive) in test [8]; -1.6 in test [9]; -1.06 in [12]; -2.05 (inactive) in [13]; -0.0075 (inactive) in [14]; 0.618 (inactive) in test [15]. For the same compound, the composite z-score in test [4] was -0.236 (inactive); in [10] it was 1.26; in test [11] it was 0.0163 (inactive); in the test on XIP peptide (Xip251-270) it was 0.861.

In the case of `CC(C)N1C(=O)c2ccccc2[C@](C)(C(=O)NC2CC2)[C@@H]1c1ccc(CO)cc1`, the z-score is 0.989 in [1]; -0.708 (inactive) in test [2]; 0.192 (inactive) in test [3]; -0.342 (inactive) in test [5]; 0.382 (inactive) in test [6]; 0.783 (inactive) in test [7]. The z-score was 1.5 (inactive) in test [8]; 0.798 in test [9]; -0.335 in [12]; -1.64 (inactive) in test [13]; -0.119 (inactive) in [14]; 0.0866 (inactive) in test [15]. Moreover, the composite z-score is -0.231 (inactive) in test [4], -0.0536 in test [10], -0.318 (inactive) in [11] and 0.0807 in the test on XIP peptide (Xip251-270).

For the compound `C=CCN1Cc2ccccc2C[C@@]2(COC(c3ccc(OCCCO)cc3)=N2)C1=O`, the z-score is 0.344 in [1]; -2.27 (inactive) in [2]; -8.12 (active) in test [3]; -0.127 (inactive) in test [5]; 1.04 (inactive) in test [6]; 1.32 (inactive) in test [7]. For the same compound, the z-score was 1.14 (inactive) in test [8]; -4.61 in test [9]; -1.85 in test [12]; -3.96 (inactive) in test [13]; -0.221 (inactive) in test [14]; -0.208 (inactive) in test [15]. The composite z-score in test [4] was -0.993 (inactive); in test [10], 0.236; in test [11] it was 0.415 (inactive); in the test on XIP peptide (Xip251-270), 0.793.

As to `CCOC(=O)C[C@H]1[C@H](OC(=O)c2cc3ccccc3oc2=O)[C@@H](NC(=O)c2ccc3ccccc3c2)c2cc(OCCCO)ccc2N1C(=O)c1ccccc1`, the z-score was -0.438 in [1]; -1.31 (inactive) in test [2]; -0.382 (inactive) in test [3]; -0.647 (inactive) in [5]; -0.283 (inactive) in [6]; -0.464 (inactive) in [7]. Moreover, the z-score in test [8] is -1.03 (inactive); in test [9], -0.486; in [12], -2.17; in test [13], 0.287 (inactive); in test [14] it was 0.371 (inactive); in test [15] it was 0.632 (inactive). Besides, the composite z-score is -2.91 (inactive) in test [4], 0.0871 in test [10], 0.126 (inactive) in test [11] and 0.218 in the test on XIP peptide (Xip251-270).

For the compound `COc1ccc([Si](C)(C)[C@@H]2[C@@H](CCO)O[C@]3(C(=O)N(Cc4cccc(N5CCCCC5=O)c4)c4ccccc43)[C@H]2C)cc1`, the z-score was -0.994 in [1]; 0.697 (inactive) in [2]; -1.93 (inactive) in test [3]; 0.225 (inactive) in [5]; 5.19 (inactive) in test [6]; 0.318 (inactive) in [7]. Besides, the z-score is 0.244 (inactive) in test [8]; -0.439 in test [9]; -2.82 in test [12]; -5.08 (inactive) in [13]; -0.405 (inactive) in test [14]; -0.474 (inactive) in test [15]. The composite z-score in test [4] is -1.75 (inactive); in test [10], 0.0623; in test [11], 0.278 (inactive); with XIP peptide (Xip251-270) it was 0.648.

Consider `CO[C@H]1O[C@H](CO)[C@@H](OC(=O)Nc2cccc(F)c2)[C@H](OC(=O)Nc2ccccc2-c2ccccc2)[C@@H]1OC(=O)Nc1ccccc1-c1ccccc1`, for which the z-score in [1] was -1.71; in test [2] it was 0.664 (inactive); in [3], -2.52 (inactive); in test [5] it was 1.39 (inactive); in [6], 2.42 (inactive); in test [7], -0.798 (inactive). The z-score is 0.689 (inactive) in test [8]; -1.78 in [9]; -2.53 in test [12]; -1.83 (inactive) in test [13]; -0.164 (inactive) in [14]; 0.217 (inactive) in [15]. For the same compound, the composite z-score in [4] was -0.59 (inactive); in test [10], 0.117; in [11], 1.37 (inactive); in the test with XIP peptide (Xip251-270), 0.805.

On to `CN(C)CCCCCCNC(=O)[C@@H]1C[C@@H]2C(=O)NCC(=O)N2[C@@H]1c1cccc(OCCO)c1`, for which the z-score is -0.358 in test [1]; -0.531 (inactive) in test [2]; -0.578 (inactive) in test [3]; 0.0067 (inactive) in test [5]; 0.536 (inactive) in test [6]; 0.757 (inactive) in test [7]. The z-score was 0.614 (inactive) in test [8]; -1.12 in [9]; 0.331 in test [12]; -2.07 (inactive) in test [13]; 0.491 (inactive) in test [14]; 0.797 (inactive) in test [15]. Also, the composite z-score in test [4] is -1.08 (inactive); in [10] it was 0.0043; in test [11] it was 0.096 (inactive); in the test with XIP peptide (Xip251-270), 0.851.

Turning to `Cc1ccc(F)cc1S(=O)(=O)N[C@@H]1CCN(Cc2ccc(C(F)(F)F)cc2)C1`, the z-score was -0.29 in test [1]; -10.8 (active) in [2]; -0.529 (inactive) in test [3]; -0.553 (inactive) in test [5]; 0.338 (inactive) in test [6]; 0.0136 (inactive) in test [7]. In addition, the z-score in [8] was -1.2 (inactive); in test [9] it was -0.979; in [12] it was -0.433; in test [13], -5.99 (inactive); in [14] it was -0.619 (inactive); in test [15], -0.441 (inactive). Also, the composite z-score in test [4] was -0.315 (inactive); in [10] it was -0.177; in [11], 0.0254 (inactive); in the test with XIP peptide (Xip251-270) it was -0.496.
